For the assay, the target named is Peroxisome proliferator-activated receptor gamma (Homo sapiens) (UniProt P37231). Put plainly: ERF_TW_NR_COA_hPPARG: Eurofins (ERF) Nuclear Receptor (NR) Functional Coactivator Assay for human Peroxisome Proliferator-activated Receptor gamma (PPARg) Agonism, conducted at Taiwan lab site. As for the experimental part:
ERF_TW_NR_COA_hPPARG is a biochemical, single-readout assay that uses extracted gene-proteins in a cell-free assay. Measurements were taken 16 hours after chemical dosing in a 96-well plate. See PPARgamma Human NHR Functional Agonist Coactivator Assay, Panlabs.ERF_TW_NR_COA_hPPARG is an assay component calculated from the ERF_TW_NR_COA_hPPARG assay. It is designed to measure FRET using a type of binding reporter as detected by fluorescence intensity of rosiglitazone with fluorimetry technology.Data from the assay component ERF_TW_NR_COA_hPPARG was analyzed at the assay endpoint, ERF_TW_NR_COA_hPPARG, in the positive analysis fitting direction relative to DMSO as the negative control and baseline of activity. Using a type of binding reporter, gain-of-signal activity can be used to understand changes in binding as they relate to gene PPARG. To generalize the intended target to other relatable targets, this assay endpoint is annotated to the nuclear receptor intended target family, where the subfamily is non-steroidal.
Human recombinant PPARgamma receptors expressed in insect cells are used. […] Determination of the amount of complex formed is read spectrofluorimetrically (excitation: 337 nm, emission: 520/490 nm). Test compound-induced increase fluorescence by 50 percent or more (>/=50%) relative to 1 uM GW1929 response indicates possible PPARgamma receptor agonist activity. […]

Active and inactive are the calls of the source. The calls were made as follows: active = hit-call score of the fitted dose curve at least 0.9, where 1 is the maximum; inactive = score below 0.9.

Sequence of Peroxisome proliferator-activated receptor gamma (Homo sapiens) (P37231 whole entry, looked up): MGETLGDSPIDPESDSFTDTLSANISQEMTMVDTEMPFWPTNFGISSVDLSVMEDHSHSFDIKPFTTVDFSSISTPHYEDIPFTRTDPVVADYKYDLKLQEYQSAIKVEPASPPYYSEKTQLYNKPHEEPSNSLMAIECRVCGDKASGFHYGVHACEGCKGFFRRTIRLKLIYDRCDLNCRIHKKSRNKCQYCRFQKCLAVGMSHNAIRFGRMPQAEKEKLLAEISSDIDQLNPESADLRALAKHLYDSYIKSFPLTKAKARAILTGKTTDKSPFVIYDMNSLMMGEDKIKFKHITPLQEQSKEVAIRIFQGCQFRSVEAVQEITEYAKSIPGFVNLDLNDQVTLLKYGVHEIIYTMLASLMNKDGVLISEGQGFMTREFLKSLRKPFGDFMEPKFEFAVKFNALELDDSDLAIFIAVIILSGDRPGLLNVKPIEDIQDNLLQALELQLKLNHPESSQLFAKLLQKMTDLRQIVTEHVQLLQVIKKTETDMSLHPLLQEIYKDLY

As to `O=S(=O)(O)C(F)(F)C(F)(F)C(F)(F)C(F)(F)C(F)(F)C(F)(F)C(F)(F)C(F)(F)F`, the molecule was classed as inactive.

The values above are taken from PubChem BioAssay AID2284376 (EPA ToxCast).
